RORgamma inh = ROR gamma (mouse) transcription inhibition | P51450 | Drosophila S2 Gal4-RORgamma UAS-luciferase reporter, 20 h | Potency, µM (series often up to 53.6 µM), without a hit: at the highest dose activity change, negative = inhibition, usual class: inhibitors | hit rate 5.4% among 310,000 | AID 2551; further: nearly all actives have a fitted effect of over 60% in size
Target sequence (P51450 whole entry, looked up, the tested form may be a part): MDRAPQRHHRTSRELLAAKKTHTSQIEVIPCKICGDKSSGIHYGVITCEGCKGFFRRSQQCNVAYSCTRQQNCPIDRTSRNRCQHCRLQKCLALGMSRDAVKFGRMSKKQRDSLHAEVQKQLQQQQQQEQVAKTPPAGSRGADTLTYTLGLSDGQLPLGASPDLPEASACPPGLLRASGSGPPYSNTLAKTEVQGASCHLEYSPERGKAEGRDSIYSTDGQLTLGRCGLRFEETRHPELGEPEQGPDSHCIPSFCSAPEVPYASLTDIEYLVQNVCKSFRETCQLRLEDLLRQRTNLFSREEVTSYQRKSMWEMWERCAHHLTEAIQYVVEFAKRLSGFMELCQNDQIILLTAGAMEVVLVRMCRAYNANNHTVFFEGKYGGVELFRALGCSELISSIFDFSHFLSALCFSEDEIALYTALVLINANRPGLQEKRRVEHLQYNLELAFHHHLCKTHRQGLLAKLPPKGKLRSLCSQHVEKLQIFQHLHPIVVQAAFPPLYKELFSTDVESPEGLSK
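Luciferase reporter read in Schneider cells carrying Gal4-RORγ (mouse) and UAS-Photinus luciferase; cells given compound 1 h before 700 uM copper sulfate induction, then incubated 20 h at ambient temperature.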
Tau fluor counter = counter-screen for tau fibril formation inhibitors; tau K18 P301L Alexa594 fluorescence, heparin fibrillization; Potency, µM (titrated, usually from 57.7 µM), for the others: top-dose activity change, negative = decrease; hit rate 0.93% among 280,000; further: nearly all actives have a fitted effect of over 55% in size
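Human K18 P301L tau (15 uM unlabeled plus 0.24 uM Alexa 594-labeled, final) in 100 mM sodium acetate pH 7 was mixed with compound and 20 uM heparin and incubated 6 hr at 37 C.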
Tau FP inhib = inhibitors of human tau fibril formation. P10636. K18 P301L tau heparin fibrillization, Alexa594 FP, 6 h. Potency, µM (doses to about 57.7 µM), without a hit: at the highest dose activity, negative = inhibition, hits mostly inhibitors. hit rate 0.39% among 280,000. AID 1468; further: nearly all actives have a fitted effect of over 55% in size
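Human tau K18 […] P301L fragment, 15 uM unlabeled plus 0.24 uM Alexa 594-labeled tau (final), with compound and 20 uM heparin in 100 mM sodium acetate pH 7; 6 hr at 37 C, then Alexa 594 FP read.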
Gal4-VP16 FLuc = inhibits Gal4-VP16 luciferase reporter, ROR gamma counter-screen. Drosophila S2 Gal4-VP16 UAS-luciferase, luminescence, 20 h. Potency, µM (top dose mostly 53.6 µM), for inactives: at the top dose activity, negative = inhibition, hits mostly inhibitors. hit rate 3.5% among 310,000. AID 2546;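 further: Gal4-VP16 expression switched on by copper sulfate through the metallothionein promoter; nearly all actives have a fitted effect of over 50% in size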
Tau fibril ThT = tau fibrillization inhibition (ThT binding); recombinant tau K18 P301L, heparin-induced fibrillization, ThT fluorescence; hit rate 2.1% among 270,000; Potency, µM (series often up to 57.4 µM), for the others: at the top dose activity, negative = inhibition, hits mostly inhibitors; P10636; further: nearly all actives have a fitted effect of over 55% in size
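Using a mix of unlabeled (15 uM) and Alexa 594-labeled (0.24 uM) tau K18 P301L, heparin-triggered fibrillization over 6 hr at 37 C was scored by ThT fluorescence.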
Starred values were filed as active, the others as inactive; ? = inconclusive; . = not tested or not shown; ! = not confirmed by another sample; [ ] = dose if it differs, or a comment. Shown are actives, neighbours in structure and some others; about 7.3% of the full set was active somewhere. The call rests on the fitted dose curve; in most records, active means well fitted curve in the direction sought with a large enough effect; inconclusive means small, poorly fitted or top-dose-only effect, or another doubt; inactive means no such curve, though single readings can be large; an effect the other way counts as inactive or inconclusive. On the % scale 0 is the no-effect control and ±100 the full control effect; potency means the concentration at half of the fitted maximal effect.

SMILES | RORgamma inh | Tau fluor counter | Tau FP inhib | Gal4-VP16 FLuc | Tau fibril ThT
O=C(O)c1cccc(NC(=S)N/N=C/c2ccccn2)c1 | 4.47µM* | 3.1% | -6.1% | ? | ?
Cc1[nH]c2ccccc2c1CCNS(=O)(=O)c1ccc(S(N)(=O)=O)cc1 | ? | . | . | -2.8% | .
CCC[C@H]1C[C@H](C(=O)N[C@@H]([C@H]2O[C@@H](SC)[C@@H](O)[C@@H](O)[C@@H]2O)[C@H](C)Cl)N(C)C1 | -21.0%[16.9 µM] | . | . | ? | .
CCCCCCCCCCCCC(=O)N1CCCC[C@H]1CNC(=O)[C@@H](N)CCCCN | 10.8% | -13.7% | -16.8% | -0.8% | ?
Cc1ccc(C(NC(=O)N2CCCCC2)=C(Cl)Cl)cc1F | 11.2µM* | 4.0% | -2.3% | 7.08µM* | -6.0%
CCCS(=O)(=O)c1nc(S(=O)(=O)c2ccc(C)cc2)c(NC)s1 | . | -2.4% | 0.8% | . | 4.2%
CN(C)c1ccc(CNC(=O)c2cccn2-c2nnc(N3CCCCC3)s2)cc1 | . | -5.5% | 10.8% | . | -6.5%
CC(C)C(=O)NC(=S)Nc1ccccc1N1CCN(C(=O)c2ccc(Cl)cc2)CC1 | 5.62µM* | -11.8% | 6.0% | 5.01µM* | -10.3%
CCOC(=O)c1ccc(NC(=O)c2c(NCc3sccc3C)sc3c2CCCCC3)cc1 | . | -28.4% | -20.7% | . | 31.6µM*
N=C1S/C(=C\c2ccco2)C(=O)N1c1nccs1 | 0.0178µM* | -22.3% | -2.2% | 0.224µM* | 15.8µM*
Cc1ccn2c(c1)nc(=S)n2C(=O)c1ccccc1 | 3.98µM* | -20.8% | ? | 2.51µM* | ?
O=C(c1ccc(Cl)cc1)N1CCC(c2ccncc2)CC1 | . | 12.5% | -1.9% | . | 12.4%
CCOc1ccccc1C(=O)Nc1cccc2ccc(C)nc12 | . | 2.6% | -3.4% | . | 7.9%
C(=N\N=C\c1ccccn1)/c1ccccn1 | -18.6% | . | . | -9.3% | .
O=C(NCc1n[nH]c(=S)n1-c1ccc(Cl)c(Cl)c1)c1cccs1 | 15.8µM* | -2.8% | -0.6% | 5.6% | 0.4%
COc1cccc(Cc2n[nH]c(=S)n2Cc2ccco2)c1 | 3.55µM* | 4.6% | 2.2% | -25.1% | 2.6%
O=C1C2C3C=CC(C4CC34)C2C(=O)N1c1cccc2ccccc12 (centres undefined) | -1.4% | . | . | 1.1% | .
Cc1c(NC(=S)/C=C2\N(C)c3ccccc3C2(C)C)c(=O)n(-c2ccccc2)n1C | 13.2% | 19.6% | 10.7% | ? | ?
CCCCN(C)C(=O)c1ccc(S(=O)(=O)N2CCOCC2)cc1 | -6.7% | -4.7% | -0.4% | 5.6% | -1.5%
CCOC(=O)N1CCN(/[N+]([O-])=N/Oc2ccc([N+](=O)[O-])cc2[N+](=O)[O-])CC1 | 8.91µM* | . | . | 7.08µM*! | .
O=C1CCc2ccccc2N1 | 2.5% | 1.8% | 2.9% | 0.1% | 3.2%
O=C1c2oc3ccc(Cl)cc3c(=O)c2C(c2ccccn2)N1CCCN1CCOCC1 (centres undefined) | 22.4µM* | 3.7% | 6.2% | ? | ?
Cc1cccc2nc(-c3cccnc3)c(NCCC(C)C)n12 | 8.91µM* | -23.6% | 2.4% | ? | ?
COc1ccc(-c2cc3ccc(O)c(CN4CCCC4)c3oc2=O)cc1OC | . | -3.3% | -4.7% | . | ?
CCCOc1cccc(C(=O)NC(=S)Nc2cccc(C(F)(F)F)c2)c1 | 10µM* | ? | -13.3% | ? | ?
SMILES | RORgamma inh | Tau fluor counter | Tau FP inhib | Gal4-VP16 FLuc | Tau fibril ThT
Clc1ccc2c(N/N=C/c3ccccc3Br)ccnc2c1 | -109.5% | -27.2% | ? | 17.8µM* | ?
CCOc1ccc(NC(=S)NCCN2CCN(Cc3ccccc3)CC2)cc1 | 11.2µM* | -11.2% | -2.7% | ? | -9.5%
Cc1cccc2cc(-c3nc4ccc(C(=O)O)cc4[nH]3)c(=O)oc12 | 2.82µM* | . | . | 5.01µM* | .
Cc1ccc(Cl)cc1NC(=O)Cn1c(=O)c(CNc2ccccc2)cc2cc3c(cc21)OCCO3 | . | ? | -2.4% | . | ?
CCOC(=O)COc1ccc(/C=C/[N+](=O)[O-])c(OCC(=O)OCC)c1 | ? | 6.7% | 9.1% | ? | ?
Clc1ccc2nc(-c3ccc4c(c3)OCO4)cn2c1 | 5.01µM* | -6.1% | -7.6% | 8.91µM* | ?
